The text below walks through data of PubChem BioAssay (NCATS).

Inconclusive results are not listed. A number with no mark means an inactive call. Calls of active or inactive are those of the source. The call rests on the fitted dose curve; in most records, active means well fitted curve in the direction sought with a large enough effect; inconclusive means small, poorly fitted or top-dose-only effect, or another doubt; inactive means no such curve, though single readings can be large; an effect the other way counts as inactive or inconclusive.

A short description of test [1]: qHTS of pediatric cancer cell lines to identify multiple opportunities for drug repurposing: Primary screen for SK-N-MC cells (AID 1347093). Further: potency means the concentration at half of the fitted maximal effect.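 On activity change, negative = cytotoxic: series mostly up to about 46 µM; plate controls were DMSO neutral control for no effect and bortezomib for full effect.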 In outline: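 Metabolically active cells were quantified by ATP-dependent luminescence (CellTiter-Glo, 15 min at room temperature) following 48 h treatment. Cells had been plated at 500-1,000 per well and settled for 5 h beforehand.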
On the technique in general: In qHTS, concentration-response curves come from the screen itself.

Test [2] is described as follows: qHTS of pediatric cancer cell lines to identify multiple opportunities for drug repurposing: Primary screen for BT-37 cells (AID 1347094). Further: potency means the concentration at half of the fitted maximal effect.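 On activity change, negative = cytotoxic: series mostly up to about 57 µM; plate controls were DMSO for no effect and bortezomib for full effect.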 A digest of the protocol: (§1)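 Luminescence from CellTiter-Glo served as readout of metabolically active cells after 48 h compound exposure. Titrations: MIPE 11-point, from 0.78 nM; NPC 8-point, from 0.59 nM (final). Concentration-response curves came straight from the primary screen.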

Test [3] can be described thus: qHTS of pediatric cancer cell lines to identify multiple opportunities for drug repurposing: Primary screen for NB-EBc1 cells (AID 1347095). Further: potency means the concentration at half of the fitted maximal effect.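 On activity change, negative = cytotoxic: plate controls were DMSO neutral control for no effect and bortezomib for full effect.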 A digest of the protocol: as §1
Test [4] in a line: qHTS of pediatric cancer cell lines to identify multiple opportunities for drug repurposing: Primary screen for U-2 OS cells (AID 1347096).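 Further: plate controls were DMSO wells for no effect and bortezomib positive control wells for full effect; nearly all actives have a fitted effect of over 50% in size.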 In outline: (§2)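 Cells (500-1,000/well) rested 5 h, then received compounds for 48 h; metabolically active cells were measured by CellTiter-Glo luminescence. Final concentrations spanned up to 46 µM (MIPE, 11-point) or 0.59 nM-46 µM (NPC, 8-point) in primary screens, 11-point in follow-ups.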

The nature of test [5]: qHTS of pediatric cancer cell lines to identify multiple opportunities for drug repurposing: Primary screen for Saos-2 cells (AID 1347097). Further: on the % scale 0 is the no-effect control and ±100 the full control effect; nearly all actives have a fitted effect of over 40% in size. A digest of the protocol: as §1
A short description of test [6]: qHTS of pediatric cancer cell lines to identify multiple opportunities for drug repurposing: Primary screen for SK-N-SH cells (AID 1347098).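 Further: DMSO served as neutral control and bortezomib at 2.3 µM as positive control; on the % scale 0 is the no-effect control and ±100 the full control effect; nearly all actives have a fitted effect of over 65% in size.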 A digest of the protocol:
as §2

Test [7] in a line: qHTS of pediatric cancer cell lines to identify multiple opportunities for drug repurposing: Primary screen for NB1643 cells (AID 1347099).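 Further: plate controls were DMSO neutral control for no effect and bortezomib positive control for full effect; nearly all actives have a fitted effect of over 50% in size.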 A digest of the protocol:
as §1

A short description of test [8]: qHTS of pediatric cancer cell lines to identify multiple opportunities for drug repurposing: Primary screen for LAN-5 cells (AID 1347100). Further: potency means the concentration at half of the fitted maximal effect.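 On activity change, negative = cytotoxic: plate controls were DMSO neutral control for no effect and bortezomib positive control for full effect.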 In outline:
as §2

A short description of test [9]: qHTS of pediatric cancer cell lines to identify multiple opportunities for drug repurposing: Primary screen for BT-12 cells (AID 1347101). Further: nearly all actives have a fitted effect of over 25% in size. Further: potency means the concentration at half of the fitted maximal effect.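 On activity change, negative = cytotoxic: plate controls were DMSO for no effect and bortezomib positive control for full effect.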 In outline: as §2
The nature of test [10]: qHTS of pediatric cancer cell lines to identify multiple opportunities for drug repurposing: Primary screen for Rh18 cells (AID 1347102). Further: on the % scale 0 is the no-effect control and ±100 the full control effect; nearly all actives have a fitted effect of over 65% in size. A digest of the protocol:
as §2

Test [11] can be described thus: qHTS of pediatric cancer cell lines to identify multiple opportunities for drug repurposing: Primary screen for OHS-50 cells (AID 1347103).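 Further: plate controls were DMSO neutral control for no effect and bortezomib positive control for full effect; nearly all actives have a fitted effect of over 40% in size.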 A digest of the protocol:
as §2

A short description of test [12]: qHTS of pediatric cancer cell lines to identify multiple opportunities for drug repurposing: Primary screen for RD cells (AID 1347104). Further: nearly all actives have a fitted effect of over 55% in size. Further: potency means the concentration at half of the fitted maximal effect.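 On activity change, negative = cytotoxic: plate controls were DMSO for no effect and bortezomib for full effect.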 In outline:
as §1

Test [13] can be described thus: qHTS of pediatric cancer cell lines to identify multiple opportunities for drug repurposing: Primary screen for MG 63 (6-TG R) cells (AID 1347105). Further: on the % scale 0 is the no-effect control and ±100 the full control effect; nearly all actives have a fitted effect of over 50% in size. A digest of the protocol:
as §1

The nature of test [14]: qHTS of pediatric cancer cell lines to identify multiple opportunities for drug repurposing: Primary screen for Rh41 cells (AID 1347108).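 Further: series mostly up to about 46 µM; luminescence drop marks cytotoxic hits; nearly all actives have a fitted effect of over 70% in size.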 A digest of the protocol: as §1
The nature of test [15]: qHTS of pediatric cancer cell lines to identify multiple opportunities for drug repurposing: Primary screen for control Hh wild type fibroblast cells (AID 1347106).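 Further: series mostly up to about 46 µM; on the % scale 0 is the no-effect control and ±100 the full control effect; a drop in luminescence marks cytotoxicity and a rise apparent proliferation; nearly all actives have a fitted effect of over 55% in size.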 In outline:
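Cells (500-1,000/well) in growth media were settled 5 h at 37 degrees C, then given compounds for 48 h. Viability was read as CellTiter-Glo luminescence. Primary runs used MIPE at 11 points (0.78 nM-46 µM) and NPC at 8 points (0.59 nM-46 µM); follow-ups used 11 points.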

Test [16] in a line: qHTS of pediatric cancer cell lines to identify multiple opportunities for drug repurposing: Primary screen for Rh30 cells (AID 1347107). Further: series mostly up to about 46 µM; on the % scale 0 is the no-effect control and ±100 the full control effect; nearly all actives have a fitted effect of over 75% in size. A digest of the protocol: as §2
Test [17] can be described thus: qHTS of pediatric cancer cell lines to identify multiple opportunities for drug repurposing: Confirmatory screen for NB1643 cells (AID 1347109). Further: potency means the concentration at half of the fitted maximal effect; nearly all actives have a fitted effect of over 45% in size. A digest of the protocol: as §2
The nature of test [18]: qHTS of pediatric cancer cell lines to identify multiple opportunities for drug repurposing: Confirmatory screen for A673 cells (AID 1347110).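 Further: potency means the concentration at half of the fitted maximal effect; cells exposed to compound for 48 h before the viability read; nearly all actives have a fitted effect of over 65% in size.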 In outline: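 Viability was read as ATP luminescence (CellTiter-Glo) after 48 h of compound exposure at 37 C in A673 cells seeded at 500-1,000/well. Titrations reached 46 uM final, with 11 points in the confirmatory screen. Concentration-response curves were fitted directly.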

A short description of test [19]: qHTS of pediatric cancer cell lines to identify multiple opportunities for drug repurposing: Confirmatory screen for SK-N-MC cells (AID 1347111).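 Further: potency means the concentration at half of the fitted maximal effect; cells exposed to compound for 48 h before the readout; nearly all actives have a fitted effect of over 70% in size.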 To be noted: SK-N-MC cell viability. In outline:
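Seed 500-1,000 cells/well; rest 5 h at 37 degrees C. Pin-transfer compounds, 11-point titration. Incubate 48 h. Add CellTiter-Glo, 15 min RT, read luminescence.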

Regarding `O=C(O)CN(CCOCCOCCN(CC(=O)O)CC(=O)O)CC(=O)O`, the activity change, negative = cytotoxic in test [1] is 0.435% [at 0.597 µM]; in test [2], 13% [at 0.745 µM]; in [3] it was 21.8% [at 0.597 µM]; in test [4], 10.9% [at 0.597 µM]; in [5] it was -2.21% [at 0.597 µM]; in test [6], -13% [at 0.741 µM]. Further, the activity change, negative = cytotoxic is 28.6% [at 0.597 µM] in test [7]; 27.7% [at 0.597 µM] in test [8]; 8.07% [at 0.745 µM] in test [9]; 14.5% [at 0.597 µM] in test [10]; 12.9% [at 0.73 µM] in [11]; 10.3% [at 0.597 µM] in test [12]. The activity change, negative = cytotoxic in test [13] was -8.72% [at 0.597 µM]; in [14], 18.7% [at 0.597 µM].
Consider `CCCN(CCC)C(=O)C(CCC(=O)O)NC(=O)c1ccccc1` (centres undefined), for which the Potency result in [1], in [2], in test [3], in test [4], in [5] and in test [6] was “inactive” throughout. The Potency entry in [7], in [8], in [9], in test [10], in test [12] and in test [13] was “inactive” throughout. Moreover, the Potency result in test [16] and in test [14] was “inactive” throughout. Also, in test [15], the call was inactive.
Take `CN1CCN(CC(=O)N2c3ccccc3C(=O)Nc3cccnc32)CC1`: the activity change, negative = cytotoxic was -2.23% [at 4.84 µM] in [1]; 11.8% [at 6.03 µM] in [2]; 16.9% [at 4.84 µM] in test [3]; 4.1% [at 4.84 µM] in test [4]; -2.29% [at 4.84 µM] in test [5]; 4.46% [at 6 µM] in test [6]. For the same molecule, the activity change, negative = cytotoxic in [7] was 9.59% [at 4.84 µM]; in test [8] it was 10.3% [at 4.84 µM]; in test [9], 5.59% [at 6.03 µM]; in [10] it was 9.39% [at 4.84 µM]; in [11], 7.59% [at 6.18 µM]; in [12], 6.71% [at 4.84 µM]. The activity change, negative = cytotoxic is 3.64% [at 4.84 µM] in test [13], 2.83% [at 4.84 µM] in test [15] and 18% [at 4.84 µM] in test [16].
Take `CC(=O)OCC1=C(C(=O)O)N2C(=O)[C@@H](NC(=O)Cc3cccs3)[C@H]2SC1`: the Potency result in [1], in [2], in [3], in test [5], in [6] and in test [7] was “inactive” throughout. The Potency result in [8], in test [9], in [10], in [12] and in [13] was “inactive” each time. Besides, the molecule was classed as inactive in test [15].
`C[C@]12C=CC(=O)C=C1CC[C@H]1[C@@H]3C[C@@H](O)[C@](O)(C(=O)CO)[C@@]3(C)C[C@H](O)[C@@]12F`: the Potency entry in [1], in [2], in test [4], in test [5], in test [6] and in test [7] was “inactive” each time. Also, the Potency entry in test [8], in [9], in test [10], in test [11], in test [12] and in test [13] was “inactive” throughout. Also, the Potency result in [16] was “inactive”. Further, the values for the Potency in test [17], in [18] and in [19] were 6.57 µM (active), 1.04 µM (active) and 7.37 µM (active), respectively.
`CN(C)CCOC(=O)COc1ccc(Cl)cc1`: the Potency entry in [1], in test [2], in test [3], in [5], in [6] and in test [7] was “inactive” each time. The Potency result in [8], in test [9], in test [10], in [11], in test [12] and in test [13] was “inactive” in each case. In addition, the Potency entry in [16] and in [14] was “inactive” throughout.
`Nc1nc(N)c2nc(-c3ccccc3)c(N)nc2n1`: the Potency is 0.531 µM (active) in test [1]; 13.8 µM (active) in test [2]; 8.41 µM (active) in [3]; 13.3 µM (active) in test [8]; 13.8 µM (active) in test [9]; 23.7 µM (active) in test [12]. Further, in [19], the Potency was 3.69 µM (active). For the same molecule, the Potency entry in [7], in test [10] and in [13] was “inactive” throughout. Also, the molecule was classed as inactive in test [15].
Take `NS(=O)(=O)c1cc2c(cc1Cl)NC(C1CC3C=CC1C3)NS2(=O)=O` (centres undefined): the Potency result in [1], in [2], in test [3], in [5], in test [6] and in test [7] was “inactive” each time. Besides, the Potency result in test [8], in test [9], in [10], in test [11], in [12] and in [13] was “inactive” throughout. Moreover, the Potency result in test [16] and in test [14] was “inactive” in each case. Also, the molecule was called inactive in [15].
As to `CC(C)(C)NCC(O)c1cc(O)cc(O)c1` (centres undefined), the Potency result in [1], in [2], in [3], in test [5], in test [6] and in test [7] was “inactive” in each case. Also, the Potency entry in test [8], in test [9], in [10], in [12], in test [13] and in test [16] was “inactive” throughout.
In the case of `CCN(CC)CCNC(=O)c1cc(S(C)(=O)=O)ccc1OC`, the Potency entry in test [1], in test [2], in test [4], in test [5], in test [6] and in test [7] was “inactive” each time. For the same molecule, the Potency entry in [8], in test [9], in [10], in [11], in test [12] and in [13] was “inactive” each time. Besides, the Potency entry in [16] and in [14] was “inactive” each time. In addition, in test [15], the molecule was classed as inactive.
For `CN(C)C(=O)Oc1ccc[n+](C)c1`, the Potency entry in test [1], in [2], in test [3], in test [5], in [6] and in [7] was “inactive” in each case. In addition, the Potency entry in [8], in [9], in test [10], in test [12] and in test [13] was “inactive” throughout. The molecule was called inactive in test [15].
With `N[C@@H](COP(=O)(O)O)C(=O)O`, the Potency entry in [1], in [2], in [3], in test [4], in test [6] and in [7] was “inactive” each time. In addition, the Potency entry in test [8], in [9], in test [10], in test [11], in test [12] and in test [13] was “inactive” throughout. The Potency entry in test [16] and in test [14] was “inactive” throughout.
For `CCOC(=O)c1cnc2c(cnn2CC)c1NN=C(C)C`, the Potency entry in [1], in test [2], in test [3], in test [4], in test [7] and in [8] was “inactive” in each case. The Potency entry in test [9], in [10], in [11], in test [12], in test [13] and in test [16] was “inactive” each time.
As for `CC(=O)[C@@]1(O)CC[C@H]2[C@@H]3CCC4=CC(=O)CC[C@]4(C)[C@H]3CC[C@@]21C`, the Potency result in test [1], in [2], in test [3], in [5], in test [6] and in test [7] was “inactive” each time. Also, the Potency entry in test [8], in [10], in test [12] and in test [13] was “inactive” throughout. In addition, the outcome in [15] was inactive.
As to `CC(C)[N+](C)(CCOC(=O)C1c2ccccc2Oc2ccccc21)C(C)C`, the Potency result in [1], in test [2], in [3], in test [5], in [6] and in test [7] was “inactive” throughout. Besides, the Potency result in test [8], in test [10], in test [11], in [12], in test [13] and in test [14] was “inactive” each time. Besides, in [15], the molecule was classed as inactive.
As to `C[N+](C)(C)CCOC(N)=O`, the Potency entry in [1], in [2], in test [4], in test [5], in [6] and in [7] was “inactive” in each case. In addition, the Potency result in test [8], in test [9], in test [10], in test [12] and in test [13] was “inactive” in each case. In [15], the result was inactive.
As for `CC(C)(Oc1ccc(CCNC(=O)c2ccc(Cl)cc2)cc1)C(=O)O`, the Potency entry in test [1], in [2], in test [3], in test [6], in [7] and in test [8] was “inactive” throughout. Moreover, the Potency result in [9], in test [10], in test [12], in [13] and in [16] was “inactive” each time.
